Test results: PubChem BioAssay
Calls of active or inactive are those of the source.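 Rule for the calls, unless noted: active = compound that reduces growth-factor-driven endothelial tube area in a mixed cell culture, no cutoff stated; inactive = the rest.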

Columns and labels:
[1] = stimulators of nuclear beta-catenin in C2C12, primary screen, imaging, WNT3A-conditioned medium, mouse C2C12, NPC library (AID 1117326; in the data active = nuclear beta-catenin stimulation mostly above about 4.2%, no sharp cut-off; inactive = mostly below about 10%; note: reference of the scale not given here); settings: stronger effect = higher value
[2] = stimulators of insulin release from INS-1E, primary screen, cell-based, 5 mM glucose, NPC library (AID 1117329;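 active = compound raises insulin release from rat beta cells at 5 mM glucose, no numeric limit stated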; note: reference of the scale not given here); settings: rat INS-1E insulin secretion, at 10 µM, stronger effect = higher value
[3] = growth inhibition of GSK3B-pretreated HCT116 cells – cell-based, CellTiter-Glo, 0.2 to 20 µM (AID 1117336;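 active = compounds lowering colon cancer cell viability after pretreatment blocking the GSK3B kinase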); settings: HCT116 viability after GSK3B inhibitor, at 20 µM, stronger effect = higher value
[4] = inhibition of endothelial tube formation, primary screen, imaging, VEGF stimulated, CD31 staining, tube area, NPC library (AID 1117340); settings: VEGF-stimulated ADSC/ECFC co-culture, at 10 µM, stronger effect = higher value
[5] = glucagon-like peptide 1 release enhancers, primary assay, NCI-H716 cell line, NPC library (AID 1117341;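 active = compound raises GLP1 secretion from the human gut endocrine cells, with no numeric limit stated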; note: reference of the scale not given here); settings: NCI-H716 cells, at 10 µM, stronger effect = higher value
[6] = HCT116 colon cancer cell growth inhibition, primary screen, CellTiter-Glo luminescence, NPC library (AID 1117342;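 active = compounds that lower survival of HCT116 colon cancer cells in the luminescence readout, no numeric limit stated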); settings: at 20 µM (top of the series)
[7] = CellTiter-Glo luminescent readout of SW480 viability loss, NPC library primary (AID 1117343;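 active = compounds that lower viability of the colon cancer cells in the luminescence readout, with no numeric limit stated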); settings: CellTiter-Glo luminescence; at 20 µM (top of the series)
[8] = decreased DLD-1 cellular survival, CellTiter-Glo luminescent readout, NPC compound collection, primary HTS (AID 1117346;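 active = compounds that lower survival of DLD-1 colon cancer cells in the luminescence readout, no cutoff given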); settings: DLD-1 viability, CellTiter-Glo luminescence; at 20 µM (top of the series)

Row | Structure (SMILES) | nuclear beta-catenin stimulation ([1]; at 10 µM) | nuclear beta-catenin stimulation ([1]; stimulation, at 2 µM) [%] | insulin secretion stimulation [2] | viability decrease [3] | tube area decrease [4] | GLP1 secretion stimulation [5] | inhibition of viability [6] | viability decrease (inhibition) [7] | viability decrease (inhibition) [8]
1 | O=C(OCC(COC(=O)c1cccnc1)(COC(=O)c1cccnc1)COC(=O)c1cccnc1)c1cccnc1 | -0.6% (inactive) | -0.3 | 1.6% (inactive) | -13.3% (inactive) | -11.4% (inactive) | 0.8% (inactive) | 17.4% (inactive) | -4.3% (inactive) | -2.7% (inactive)
2 | c1ccc2c(c1)CCc1ccccc1N2 | 0.8% (inactive) | 2.8 | 0.55% (inactive) | 8.3% (inactive) | -22.5% (inactive) | 2% (inactive) | -2.9% (inactive) | -16.7% (inactive) | -6.2% (inactive)
3 | Cc1ccc2c(n1)Oc1ccc(C(C)C(=O)OCC(=O)N(C)C)cc1C2 (stereo unspecified) | 0.6% (inactive) | -2.8 | 1.8% (inactive) | 28.6% (inactive) | -10% (inactive) | 3.6% (inactive) | 20.4% (inactive) | -3.8% (inactive) | -1.1% (inactive)
4 | CC(C(=O)O)c1ccc(/C=C2\CCCCC2=O)cc1 (stereo unspecified) | 0% (inactive) | -1.5 | 0% (inactive) | 5.4% (inactive) | 0.5% (inactive) | 2.1% (inactive) | -19.6% (inactive) | 25.5% (inactive) | -23.7% (inactive)
5 | COc1cc2c(cc1OC)C(=O)CC2 | 0.3% (inactive) | 2 | 0.2% (inactive) | -1.6% (inactive) | 3.8% (inactive) | 3.1% (inactive) | -8.1% (inactive) | 4.2% (inactive) | 14.9% (inactive)
6 | O[C@@H]1CO[C@H]2[C@@H]1OC[C@@H]2O | 1% (inactive) | 1 | -2% (inactive) | 2.15% (inactive) | 16.5% (inactive) | 1.1% (inactive) | -9.1% (inactive) | 51.8% (active) | -4.4% (inactive)
7 | Cc1ccc(S(=O)(=O)NC(=O)NC2CCCCC2)cc1 | 0.6% (inactive) | 0.3 | 26.7% (active) | -13% (inactive) | -13.1% (inactive) | -5.7% (inactive) | 0.6% (inactive) | 17.6% (inactive) | -1.8% (inactive)
8 | N#CC1(c2ccc(F)cc2)CCC(=O)CC1 | -0.7% (inactive) | -2.1 | 2.2% (inactive) | 5.9% (inactive) | 0.9% (inactive) | 1.7% (inactive) | 8.6% (inactive) | 3.1% (inactive) | -1.9% (inactive)
9 | Cc1ccc(S(=O)(=O)NC(=O)NC2CCCCCCC2)cc1 | -0.3% (inactive) | 0.1 | 18.5% (inactive) | 11.2% (inactive) | 14.5% (inactive) | 3.1% (inactive) | -9.1% (inactive) | 36.4% (inactive) | 12.9% (inactive)
10 | NC(=O)COCCN1CCN(C(c2ccccc2)c2ccc(Cl)cc2)CC1 (stereo unspecified) | -0.4% (inactive) | 1.4 | 1.7% (inactive) | -1.7% (inactive) | 9.8% (inactive) | 2.2% (inactive) | 7.4% (inactive) | -24.9% (inactive) | -5.9% (inactive)
11 | CCCCCOc1ccccc1/C(=C\SC)n1ccnc1 | 0.8% (inactive) | -0.3 | 3.4% (inactive) | -71.1% (inactive) | 30.4% (inactive) | 3.8% (inactive) | 61.1% (active) | 79.6% (active) | 99.5% (active)
12 | CC(C)(Oc1ccc(Cl)cc1)C(=O)OCCCOC(=O)C(C)(C)Oc1ccc(Cl)cc1 | 0.7% (inactive) | 2.2 | 0.5% (inactive) | 11% (inactive) | 2.3% (inactive) | -0.1% (inactive) | 5.6% (inactive) | 8.9% (inactive) | 4% (inactive)
13 | CCN(CC)c1ccc(C(=C2C=CC(=[N+](CC)CC)C=C2)c2cc(S(=O)(=O)O)ccc2S(=O)(=O)[O-])cc1 | 0.8% (inactive) | 4.4 | 1.5% (inactive) | 1.1% (inactive) | 10.6% (inactive) | -12.8% (inactive) | 20.3% (inactive) | 52.8% (active) | 13% (inactive)
14 | COc1cc([C@@H]2c3cc4c(cc3[C@@H](O[C@@H]3O[C@@H]5CO[C@@H](C)O[C@@H]5[C@H](O)[C@@H]3O)[C@H]3COC(=O)[C@H]23)OCO4)cc(OC)c1O | 44.6% (active) | 18.8 | 1.2% (inactive) | 21.9% (inactive) | 104% (active) | 0.6% (inactive) | 53.9% (active) | 73.1% (active) | 49.6% (inactive)
